According to PubChem BioAssay (EPA / NIEHS):
Active and inactive are the calls of the source. The calls were made as follows: active = hit-call score of the fitted dose curve at least 0.9, where 1 is the maximum; inactive = score below 0.9.

What was measured:
[1] = ATG_GLI_CIS: Attagene CIS-FACTORIAL HepG2 Assay for human Zinc Finger Protein GLI1 (AID 2282945); settings: HepG2, Attagene cis-factorial reporter mRNA, GLI element; actives raise or lower the signal
Outline: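 HepG2 cells transiently transfected with cis-promoter multiplexed reporter units report endogenous transcription factor activity. After 24 h chemical exposure, reporter mRNA was quantified by RT-PCR, 6-FAM labelling, HpaI digestion and capillary electrophoresis, with bidirectional fitting against DMSO.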

[2] = ATG_ISRE_CIS: Attagene CIS-FACTORIAL HepG2 Assay for human Interferon Regulatory Factor 1 (IRF1) binding to an Interferon-Stimulated Response Element (ISRE) (AID 2282948); settings: HepG2 ISRE cis-reporter (Attagene), mRNA transcription readout; actives raise or lower the signal
Outline: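 Quantitation relies on labelled RT-PCR fragments separated by capillary electrophoresis. Human HepG2 cells bearing cis-promoter reporter constructs were treated 24 h; DMSO served as baseline for bidirectional fitting.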

[3] = ATG_M_32_CIS: Attagene CIS-FACTORIAL HepG2 Assay for M32 Transcription Factor (Internal Marker) (AID 2282949); settings: HepG2 Attagene cis-factorial M32 reporter, mRNA; actives raise or lower the signal;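 also: background control marker of the multiplexed CIS panel rather than a real target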
Outline: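 Fluorescent capillary electrophoresis peaks of HpaI-digested, FAM-labelled RT-PCR reporter products give the signal. Source: transiently transfected human liver HepG2 cells, 24 h after chemical dosing; bidirectional fitting against DMSO.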

[4] = ATG_M_06_CIS: Attagene CIS-FACTORIAL HepG2 Assay for M06 Transcription Factor (Internal Marker) (AID 2282950); settings: HepG2 Attagene CIS-FACTORIAL M06 internal marker reporter; actives raise or lower the signal
Outline: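 Read-out is fluorescence of labelled reporter cDNA fragments resolved by capillary electrophoresis after RT-PCR. Cells: HepG2 carrying transfected cis-promoter reporter units, treated 24 h. Gain or loss of signal fitted relative to DMSO.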

[5] = target: Hypoxia-inducible factor 1-alpha (Homo sapiens) (UniProt Q16665); experiment: ATG_HIF1a_CIS: Attagene CIS-FACTORIAL HepG2 Assay for human Hypoxia Inducible Factor 1 (HIF1A) (AID 2282951); settings: HepG2 Attagene cis-factorial HIF1a reporter transcription; actives raise or lower the signal
Outline: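 Measures endogenous transcription-factor activity through cis-regulated reporter mRNA in HepG2. Cells dosed 24 h; transcripts quantified by RT-PCR with 6-FAM-labelled products separated by capillary electrophoresis; DMSO serves as negative control.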

[6] = target: Hepatocyte nuclear factor 6 (Homo sapiens) (UniProt Q9UBC0); experiment: ATG_HNF6_CIS: Attagene CIS-FACTORIAL HepG2 Assay for human Hepatocyte Nuclear Factor 6 (HNF6) (AID 2282952); settings: HepG2 Attagene cis-factorial HNF6 reporter transcription; actives raise or lower the signal
Outline: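 HepG2, transient MRTU transfection (cis promoters); 24 h chemical exposure; total RNA → oligo(dT) RT → PCR → 6-FAM labelling → HpaI cut → CE; bidirectional fit vs DMSO.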

[7] = target: Heat shock factor protein 1 (Homo sapiens) (UniProt Q00613); experiment: ATG_HSE_CIS: Attagene CIS-FACTORIAL HepG2 Assay for human Heat Shock Transcription Factor 1 (HSE) (AID 2282953); settings: HepG2 HSE cis-reporter, Attagene RNA transcription; actives raise or lower the signal
Outline: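 HepG2, transient MRTU transfection, cis-promoter reporters (endogenous TF activity). 24 h compound. RNA → oligo(dT) RT → PCR → 6-FAM primer extension → HpaI cut → CE. Bidirectional fit vs DMSO.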

[8] = ATG_MRE_CIS: Attagene CIS-FACTORIAL HepG2 Assay for human Metal Responsive Element (MRE) (AID 2282954); settings: HepG2 MRE cis-reporter transcription, Attagene multiplex; actives raise or lower the signal
Outline: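 Step one: transfect HepG2 with cis-regulated reporter units. Step two: dose 24 h. Step three: isolate RNA, RT-PCR, 6-FAM label, HpaI digest, capillary electrophoresis. Fit bidirectionally to DMSO.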

[9] = ATG_PBREM_CIS: Attagene CIS-FACTORIAL HepG2 Assay for human Phenobarbital-responsive Enhancer Module (PBREM) (AID 2282955); settings: HepG2 PBREM cis-reporter, Attagene multiplexed transcription; actives raise or lower the signal
Outline: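 Fluorescence of labelled reporter cDNA fragments, resolved by capillary electrophoresis, gives mRNA induction in transfected HepG2 cells treated for 24 h; DMSO serves as negative control and baseline.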

[10] = target: Paired box protein Pax-6 (Homo sapiens) (UniProt P26367); experiment: ATG_Pax6_CIS: Attagene CIS-FACTORIAL HepG2 Assay for human Paired Box 6 (PAX6) (AID 2282956); settings: HepG2 CIS-FACTORIAL PAX6 reporter transcription, RNA readout; actives raise or lower the signal
Outline: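 After twenty-four hours of chemical exposure, transfected HepG2 cells are harvested for RNA. Cis-promoter reporter transcripts are amplified, fluorescently labelled and sized by capillary electrophoresis, with gain and loss of signal scored against DMSO.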

[11] = ATG_PXRE_CIS: Attagene CIS-FACTORIAL HepG2 Assay for human Pregnane X Receptor Element (PXRE) (AID 2282957); settings: HepG2 Attagene CIS-FACTORIAL PXRE reporter, mRNA; actives raise or lower the signal
Outline: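 Transfect HepG2 with MRTUs (cis promoter elements); dose chemical, incubate 24 h; isolate RNA, RT with oligo(dT), PCR, 6-FAM label, HpaI cut, CE. Gain/loss fit vs DMSO.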

[12] = ATG_PPRE_CIS: Attagene CIS-FACTORIAL HepG2 Assay for human Peroxisome Proliferator-activated Response Element (PPRE) (AID 2282958); settings: HepG2 PPRE cis-element reporter, Attagene transcription factor profiling; actives raise or lower the signal
Outline: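 Cells are first transfected transiently with the multiplexed reporter library, then dosed for 24 h. Total RNA is reverse-transcribed, amplified, fluorescently end-labeled and HpaI-cut before capillary electrophoresis; activity is fitted bidirectionally against DMSO controls.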

[13] = ATG_RORE_CIS: Attagene CIS-FACTORIAL HepG2 Assay for human RAR-related Orphan Receptor Element (RORE) (AID 2282959); settings: HepG2 Attagene cis-factorial RORE reporter, mRNA; actives raise or lower the signal
Outline: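 Cells were HepG2 carrying transfected cis-regulated reporter constructs, dosed for 24 hours. Total RNA was reverse-transcribed and reporter cDNA amplified, fluorescently labeled and sized by capillary electrophoresis. Activity was fitted bidirectionally relative to DMSO.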

[14] = ATG_Sox_CIS: Attagene CIS-FACTORIAL HepG2 Assay for human SRY-box transcription factor (SOX) (AID 2282960); settings: HepG2 Attagene cis-factorial SOX reporter, mRNA; actives raise or lower the signal
Outline: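 Transient MRTU transfection of HepG2; 24 h compound incubation; TriZol RNA, oligo(dT) RT, PCR, 6-FAM primer extension, HpaI cut, CE. Bidirectional fit, DMSO = baseline.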

[15] = target: Transcription factor Sp1 (Homo sapiens) (UniProt P08047); experiment: ATG_Sp1_CIS: Attagene CIS-FACTORIAL HepG2 Assay for human Specificity Protein 1 (Sp1) (AID 2282961); settings: HepG2 Sp1 cis-reporter transcription, actives raise or lower the signal
Outline: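 Endogenous Sp1 activity was gauged in human liver HepG2 cells bearing transfected reporter units under a cis-regulating promoter. After 24 h dosing, reporter mRNA was quantified by RT-PCR with capillary electrophoresis, and activity fitted bidirectionally versus DMSO.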

[16] = ATG_SREBP_CIS: Attagene CIS-FACTORIAL HepG2 Assay for human Sterol Regulatory Element Binding (SREBP) (AID 2282962); settings: HepG2 Attagene cis-factorial SREBP reporter, mRNA; actives raise or lower the signal
Outline: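 Twenty-four hours after chemical dosing of transfected HepG2 cultures, reporter RNA was converted to cDNA, amplified, end-labelled with 6-FAM and resolved by capillary electrophoresis. Responses were fitted relative to DMSO.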

[17] = target: Signal transducer and activator of transcription 3 (Homo sapiens) (UniProt P40763); experiment: ATG_STAT3_CIS: Attagene CIS-FACTORIAL HepG2 Assay for human Signal Transducer and Activator of Transcription 3 (STAT3) (AID 2282963); settings: HepG2, Attagene cis-factorial STAT3 reporter transcription; actives raise or lower the signal
Outline: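 Transcript-level reporter assay. HepG2 transient MRTU transfection, 24 h exposure, fluorescence detection after RT-PCR and CE; DMSO baseline.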

[18] = ATG_TA_CIS: Attagene CIS-FACTORIAL HepG2 Assay for human TA Basal Promoter (AID 2282964); settings: HepG2 Attagene CIS-factorial TA basal promoter reporter; actives raise or lower the signal
Outline: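 Read-out: fluorescent reporter-transcript fragments resolved by capillary electrophoresis after RT-PCR and HpaI digestion. Source: HepG2 cells carrying transiently transfected multi-reporter cis constructs, treated 24 h. Endpoint fitted bidirectionally relative to DMSO.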

[19] = ATG_GRE_CIS: Attagene CIS-FACTORIAL HepG2 Assay for human Glucocorticoid Response Elements (GRE) (AID 2282947); settings: HepG2 GRE cis-reporter, Attagene multiplex mRNA; actives raise or lower the signal
Outline: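 Following 24 h chemical exposure of transiently transfected HepG2 cells, total RNA was reverse-transcribed and reporter cDNA amplified, fluorescently labelled and sized by capillary electrophoresis. Signal gain or loss was fitted relative to DMSO vehicle.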

Measured: AC50

Paired box protein Pax-6 (Homo sapiens), sequence (P26367 whole entry, looked up): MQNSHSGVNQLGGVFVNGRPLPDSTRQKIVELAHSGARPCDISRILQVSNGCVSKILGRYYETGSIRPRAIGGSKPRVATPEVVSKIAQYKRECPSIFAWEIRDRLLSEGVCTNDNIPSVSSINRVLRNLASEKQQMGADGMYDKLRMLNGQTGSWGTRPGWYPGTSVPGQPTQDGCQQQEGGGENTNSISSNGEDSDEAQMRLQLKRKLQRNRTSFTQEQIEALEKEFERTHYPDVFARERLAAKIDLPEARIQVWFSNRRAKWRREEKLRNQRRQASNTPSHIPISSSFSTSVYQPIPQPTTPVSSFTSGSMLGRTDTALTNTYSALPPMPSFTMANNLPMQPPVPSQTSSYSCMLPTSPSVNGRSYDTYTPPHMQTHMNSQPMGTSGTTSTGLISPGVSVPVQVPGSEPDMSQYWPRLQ
Hypoxia-inducible factor 1-alpha (Homo sapiens), sequence (Q16665 whole entry, looked up): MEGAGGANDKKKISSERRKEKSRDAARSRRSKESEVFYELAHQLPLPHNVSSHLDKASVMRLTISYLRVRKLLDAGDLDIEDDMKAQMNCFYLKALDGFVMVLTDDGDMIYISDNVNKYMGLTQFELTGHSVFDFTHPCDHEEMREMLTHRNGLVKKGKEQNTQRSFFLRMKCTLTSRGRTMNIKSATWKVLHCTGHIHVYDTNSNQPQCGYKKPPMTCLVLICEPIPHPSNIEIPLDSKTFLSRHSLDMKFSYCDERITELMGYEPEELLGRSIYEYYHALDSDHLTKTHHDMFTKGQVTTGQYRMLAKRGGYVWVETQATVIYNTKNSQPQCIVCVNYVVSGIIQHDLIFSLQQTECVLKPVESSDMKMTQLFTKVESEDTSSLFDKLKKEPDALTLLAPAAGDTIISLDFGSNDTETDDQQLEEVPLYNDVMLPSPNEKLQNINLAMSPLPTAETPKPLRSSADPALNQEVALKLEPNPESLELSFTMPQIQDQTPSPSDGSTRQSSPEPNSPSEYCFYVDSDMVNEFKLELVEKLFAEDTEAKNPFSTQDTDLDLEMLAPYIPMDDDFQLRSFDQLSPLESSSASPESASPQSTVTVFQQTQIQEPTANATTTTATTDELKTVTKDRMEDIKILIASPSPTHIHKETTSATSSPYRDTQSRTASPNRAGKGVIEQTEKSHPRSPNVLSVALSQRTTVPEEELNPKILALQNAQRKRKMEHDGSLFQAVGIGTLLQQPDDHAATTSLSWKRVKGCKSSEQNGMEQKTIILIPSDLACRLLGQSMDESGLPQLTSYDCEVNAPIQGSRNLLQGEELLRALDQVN
Transcription factor Sp1 (Homo sapiens), sequence (P08047 whole entry, looked up): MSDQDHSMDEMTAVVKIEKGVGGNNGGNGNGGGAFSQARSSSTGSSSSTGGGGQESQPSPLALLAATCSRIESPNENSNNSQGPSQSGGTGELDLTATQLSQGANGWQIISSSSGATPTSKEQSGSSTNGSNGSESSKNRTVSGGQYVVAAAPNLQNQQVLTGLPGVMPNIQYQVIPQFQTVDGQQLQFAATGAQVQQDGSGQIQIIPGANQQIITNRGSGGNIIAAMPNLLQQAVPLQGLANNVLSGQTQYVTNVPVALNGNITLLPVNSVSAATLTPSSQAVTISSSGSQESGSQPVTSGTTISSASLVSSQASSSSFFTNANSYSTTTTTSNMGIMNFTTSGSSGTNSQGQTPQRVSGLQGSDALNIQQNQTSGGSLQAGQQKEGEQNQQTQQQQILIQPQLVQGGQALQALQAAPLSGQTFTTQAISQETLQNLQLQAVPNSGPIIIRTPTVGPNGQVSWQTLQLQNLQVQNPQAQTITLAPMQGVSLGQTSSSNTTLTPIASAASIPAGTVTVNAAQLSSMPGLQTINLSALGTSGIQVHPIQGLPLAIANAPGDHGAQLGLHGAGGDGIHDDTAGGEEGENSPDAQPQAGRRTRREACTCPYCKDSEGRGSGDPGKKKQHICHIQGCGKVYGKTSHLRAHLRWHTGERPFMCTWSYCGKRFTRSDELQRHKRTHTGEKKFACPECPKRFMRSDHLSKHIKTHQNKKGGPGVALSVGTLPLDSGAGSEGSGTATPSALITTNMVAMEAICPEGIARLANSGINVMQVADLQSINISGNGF
Hepatocyte nuclear factor 6 (Homo sapiens), sequence (Q9UBC0 whole entry, looked up): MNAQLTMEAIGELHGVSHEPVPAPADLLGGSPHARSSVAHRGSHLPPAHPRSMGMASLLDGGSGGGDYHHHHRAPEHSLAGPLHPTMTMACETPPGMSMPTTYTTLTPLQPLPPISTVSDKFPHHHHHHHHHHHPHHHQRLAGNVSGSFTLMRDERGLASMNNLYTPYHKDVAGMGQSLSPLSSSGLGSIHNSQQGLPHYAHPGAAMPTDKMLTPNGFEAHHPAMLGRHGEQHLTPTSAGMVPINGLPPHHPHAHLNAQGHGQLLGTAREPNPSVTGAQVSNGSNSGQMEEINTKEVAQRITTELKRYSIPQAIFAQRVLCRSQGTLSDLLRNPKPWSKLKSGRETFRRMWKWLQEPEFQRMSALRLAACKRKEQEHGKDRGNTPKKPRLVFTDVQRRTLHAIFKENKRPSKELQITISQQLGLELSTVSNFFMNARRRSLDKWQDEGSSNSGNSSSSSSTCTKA
Heat shock factor protein 1 (Homo sapiens), sequence (Q00613 whole entry, looked up): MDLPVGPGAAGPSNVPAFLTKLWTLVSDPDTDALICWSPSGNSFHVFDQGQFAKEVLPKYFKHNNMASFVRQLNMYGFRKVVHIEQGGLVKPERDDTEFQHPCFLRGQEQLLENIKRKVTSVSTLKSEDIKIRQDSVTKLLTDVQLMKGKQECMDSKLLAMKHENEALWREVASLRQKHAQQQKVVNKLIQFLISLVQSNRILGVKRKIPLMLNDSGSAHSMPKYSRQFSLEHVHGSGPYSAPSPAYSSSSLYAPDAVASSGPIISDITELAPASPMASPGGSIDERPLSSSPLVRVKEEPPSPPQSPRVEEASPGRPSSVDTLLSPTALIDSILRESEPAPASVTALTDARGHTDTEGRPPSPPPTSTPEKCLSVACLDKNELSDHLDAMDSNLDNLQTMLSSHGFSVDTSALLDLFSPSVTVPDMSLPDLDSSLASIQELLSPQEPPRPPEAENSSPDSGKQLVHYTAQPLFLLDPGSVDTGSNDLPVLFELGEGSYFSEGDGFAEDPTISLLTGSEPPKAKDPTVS
Signal transducer and activator of transcription 3 (Homo sapiens), sequence (P40763 whole entry, looked up): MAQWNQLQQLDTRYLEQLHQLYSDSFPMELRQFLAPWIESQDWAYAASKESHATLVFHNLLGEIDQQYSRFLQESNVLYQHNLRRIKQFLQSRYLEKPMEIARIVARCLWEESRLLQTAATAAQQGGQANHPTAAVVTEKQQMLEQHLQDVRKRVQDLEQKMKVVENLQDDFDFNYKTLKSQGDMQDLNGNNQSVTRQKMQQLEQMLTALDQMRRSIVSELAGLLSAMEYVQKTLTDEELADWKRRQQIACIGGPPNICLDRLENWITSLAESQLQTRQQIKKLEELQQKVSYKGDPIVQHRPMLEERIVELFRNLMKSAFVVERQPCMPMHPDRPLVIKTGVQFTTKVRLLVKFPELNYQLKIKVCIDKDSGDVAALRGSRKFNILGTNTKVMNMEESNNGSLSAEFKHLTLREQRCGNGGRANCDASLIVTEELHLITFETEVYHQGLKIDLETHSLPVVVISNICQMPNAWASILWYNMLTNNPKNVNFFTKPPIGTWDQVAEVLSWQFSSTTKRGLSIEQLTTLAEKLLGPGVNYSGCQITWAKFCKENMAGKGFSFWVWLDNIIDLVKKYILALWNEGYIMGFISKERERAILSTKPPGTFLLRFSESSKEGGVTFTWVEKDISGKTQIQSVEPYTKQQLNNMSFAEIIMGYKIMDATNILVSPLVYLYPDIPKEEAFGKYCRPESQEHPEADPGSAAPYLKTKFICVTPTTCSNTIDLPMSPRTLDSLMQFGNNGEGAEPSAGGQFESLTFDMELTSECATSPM

CC(=O)OC/C=C(C)/C=C/C=C(C)/C=C/C1=C(C)CCCC1(C)C
active: [1] 159 µM | [2] 72.8 µM | [7] 155 µM | [8] 100 µM | [10] 72.2 µM | [11] 0.426 µM | [14] 138 µM | [15] 172 µM | [16] 100 µM
inactive: [3] | [4] | [5] | [6] | [9] | [12] | [13] | [17] | [18]

CCC(CC)CO
not listed: [19]
inactive: all other assays above

CNC(=C[N+](=O)[O-])NCCSCc1ccc(CN(C)C)o1
not listed: [5] | [6] | [7] | [12] | [13] | [16]
inactive: all other assays above

CCCCN(CCCC)CCCCCCN(CCCC)CCCC
not listed: [19]
inactive: all other assays above

NCCN1CCNCC1
not listed: [19]
inactive: all other assays above

NC(=O)NC(N)=O
not listed: [17] | [19]
inactive: all other assays above

CCCCCCCCCCCCCCCCCC(=O)OCCCCCCCCCCCCCC(C)C
active: [11] 46.9 µM
not listed: [5] | [9]
inactive: all other assays above

O=S(=O)(O)CCCN1CCOCC1
not listed: [5] | [7] | [9] | [13]
inactive: all other assays above
